Tg IFNy HTS: inhibitors of Toxoplasma gondii growth with IFN-gamma; Toxoplasma gondii growth in IFN-gamma-treated host cells; hits give low values; activity change, negative = inhibition, % (no concentration beside the values); AID 1259416; hit rate 3.8% among 69,000; in the data active = activity change below about -70%, passing the limit was not always enough;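 also: host cells are HeLa cells infected with Toxoplasma gondii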
Large screens that a line does not name were inactive; ! = repeats disagree. This is one part of a sample in which hits are shown more often than they occur.

Cc1nn2c(C3CCCN(C(=O)OC(C)(C)C)C3)ccnc2c1-c1cccs1 (centres undefined)	Tg IFNy HTS -77
CCS(=O)(=O)N1CCN(c2ccc(Nc3ncc(C(N)=O)c(NC4CC4)n3)cc2)CC1	none
Cc1cc(C(=O)N2CCC3(CC2)COc2ccccc2S(=O)(=O)N(CC(C)C)C3)no1	none
O=C(NCCN1CCOCC1)c1csc(-c2ccc(N3CCCC3)nc2)n1	Tg IFNy HTS -100
CC(C)(C)NC(=O)[C@@H]1CCCC[C@@H]1C(=O)NCCSc1ncn[nH]1	none
CCCc1c(-c2ccccc2)nc2[nH]c3ccccc3n2c1=O	none
CC(C)c1cc(NC(=O)c2cccc(CN3CC=CCC3)c2)n(C)n1	none
CC(=O)Oc1cccc(-c2csc(-n3nc(C(F)(F)F)cc3-c3ccc(Cl)cc3)n2)c1	Tg IFNy HTS -93
CC1(C)C(=O)C=C[C@@]2(C)C1C=C[C@]1(C)C2CC[C@@]2(C)[C@H](c3ccoc3)OC(=O)[C@H]3O[C@]321 (some centres undefined)	Tg IFNy HTS -86
O=C(c1ccc2c(c1)OCO2)N1CCc2c([nH]c3ccccc23)C1c1ccc(Cl)cc1 (centres undefined)	Tg IFNy HTS -83.2
O=C(Nc1cc(F)cc(F)c1)c1c(O)c2cccnc2n(-c2cccc(F)c2)c1=O	Tg IFNy HTS -106
COc1ccc(S(=O)(=O)Nc2ccc3c(c2)C(=O)N([C@H](C)CO)C[C@H](C)[C@@H](CN(C)Cc2ccc(C(F)(F)F)cc2)OCCCC[C@@H](C)O3)cc1	Tg IFNy HTS -91
Cc1cccc(C(=O)Nc2nc(-c3ccccc3)c(-c3ccccc3)s2)c1	Tg IFNy HTS -72
COc1ccc(-c2cc(C(F)(F)F)nn2-c2nc(-c3ccc(C)cc3)cs2)cc1	none
Cc1ccc(S(=O)(=O)N2CCC3(CC2)NCCN=C3NCc2cc(F)cc(F)c2)cc1C	none
CCOc1ccccc1-c1nc(Cn2nnc(C(=O)Nc3ccc(Br)cc3)c2C)c(C)o1	none
CCc1ccc(NC(=O)N2CCC(c3nc(C(=O)N4CCOCC4)c(C)o3)CC2)cc1	none
O=C(c1cccs1)N1C[C@H]2OC(=O)N(CCc3ccc(F)cc3)[C@H]2C1	none
COC(C(=O)N1N=C(c2c(-c3ccccc3)c3cc(Cl)ccc3[nH]c2=O)CC1c1ccccc1)c1ccccc1 (centres undefined)	Tg IFNy HTS -102
Cc1ccccc1-c1cccc(CN2CCN(C3CCN(C(C)C)CC3)C(CCO)C2)c1 (centres undefined)	none
CCOc1cccc(C2c3[nH]c4ccccc4c3CCN2C(=O)C2CC2)c1 (centres undefined)	none
Cn1nnc2cc(C(=O)N3CCC4(CCCO4)CC3)cnc21	none
O=C(c1c(F)cccc1F)N1CCOC(c2ccc(Cl)cc2)C1 (centres undefined)	Tg IFNy HTS -79
COc1ccc(Nc2nccc(NCCO)n2)cc1	none
O=C(Nc1cccc(F)c1)c1c(O)c2cccnc2n(-c2cccc(F)c2)c1=O	none
Cc1oc(C2CCN(C(=O)Nc3ccccc3F)CC2)nc1C(=O)N(C)C	none
Cn1cc(N2CC3(COCCN(C(=O)C4CC4)C3)OCC2=O)cn1 (centres undefined)	none
Cc1cc(CNC(=O)c2cc(-c3ccncc3)c3cnccc3n2)on1	none
Cc1nn(Cc2nc(-c3ccc(NC(=O)c4cc(F)cc(F)c4)cc3)oc2C)c(C)c1C	none
COc1ccc(N2C(=O)CSC2=S)cc1	none
O=C(N1CCC(n2cnc3cccnc32)CC1)N1c2ccccc2Sc2ccccc21	none
O=C1Cc2cc(CCN3CCN(c4nsc5ccccc45)CC3)c(Cl)cc2N1	Tg IFNy HTS -81
O=C(c1ccccc1N1CCS(=O)(=O)CC1)N1CCC2(CCCO2)CC1	none
CCN1CCC2(CN(C(C)=O)CC23CCN(CC2CC2)CC3)C1=O (centres undefined)	none
COCc1nnc2n1CCN(Cc1ccsc1)C2	none
CCOC(=O)c1cnc(-c2ccccc2)nc1Nc1ccc(C)cc1	none
Cc1ccsc1/C=N\NC(=O)c1ccc2c(c1)OCO2	none
C=CCOC1CC2COCC(C1)N2Cc1cccc(F)c1 (centres undefined)	none
O=C(CO)N1CC2CCC(C1)N2C(=O)c1ccco1	none
c1ccc(-c2nc3ccccc3nc2-c2cccc3ccccc23)cc1	none
COc1cccc(CNC(=O)c2nc(-c3ccc(C)cc3)n3c2CCCCC3)c1	Tg IFNy HTS -107.9
Cn1c(Nc2ccc(C(F)(F)F)cc2)nc2cc(Oc3ccnc(-c4ncc(C(F)(F)F)[nH]4)c3)ccc21	Tg IFNy HTS -73
O=C1CC2(CCN(C(=O)C3CCOCC3)CC2)CN1Cc1cccnc1	none
COc1ccc(Cl)cc1NC(=O)Cn1ncc2c(N3CCN(c4ccccc4)CC3)ncnc21	Tg IFNy HTS -82
CC(=O)O[C@H]1C[C@@H](O)C(C)(C)C2C[C@@H](OC(C)=O)[C@]3(C)C(CC[C@@]4(C)[C@H](c5ccoc5)OC(=O)C5OC543)[C@]21C (some centres undefined)	none
CN(C)c1ncc(-c2ccc(N)nc2)c(C2CCN(C(=O)c3ccc(F)cc3)CC2)n1	none
CNC(=O)c1ccc(-c2nc(CN3CCN(c4ccccc4)CC3)c(C)o2)cc1	none
CN1C[C@H](NC(=O)c2cccc(NCc3ccc(F)cc3)c2)C[C@H]1CO	none
COc1cccc(-n2c(=O)c(C(=O)NC3CCCCCC3)c(O)c3cccnc32)c1	Tg IFNy HTS -113
COc1ccc(-n2c(SCC#N)nnc2-c2cccnc2)cc1	none
CCOc1ccccc1-c1noc(-c2c(O)c3cc(F)ccc3n(C)c2=O)n1	none
CCN1C(=O)N(Cc2cccc(OC)c2)C(=O)C12CCN(Cc1nc3ccccc3nc1C)CC2	none
CC(C)c1nc2ccc(NC(=O)CCn3cnnn3)cc2s1	none
Cc1cc(C)c(NC(=O)C(=O)NCCc2sc(-c3cccc(F)c3)nc2C)c(C)c1	none
CC(=O)N[C@@H]1Cc2ccccc2[C@H]1NC(=O)c1cn[nH]n1	none
O=C(c1cc2cccnc2n(Cc2ccccc2F)c1=O)N(Cc1ccccc1)Cc1ccccc1	none
COc1ccc(-c2cc3c(=O)n(Cc4nc(-c5ccc(Cl)cc5)oc4C)ccn3n2)cc1	none
O=C(NCCc1csc(-c2cccc(F)c2)n1)c1cccc(F)c1	none
COc1ccccc1NC(=O)C1CCN(S(=O)(=O)c2ccc3[nH]c(=O)ccc3c2)CC1	none
Cc1cccc(-c2nc(C)c(CCNC(=O)C(=O)Nc3c(C)cccc3C)s2)c1	none
CC1CCN(S(=O)(=O)c2ccc3c(c2)CCC(=O)N3CC(=O)Nc2ccc3c(c2)OCCO3)CC1	Tg IFNy HTS -88
CC(C)NC(=O)[C@H]1CCS(=O)(=O)[C@H]2CN(C(=O)Nc3ccccc3)C[C@@H]12	none
O=C(CN1CCCC1Cn1cccn1)Nc1ccnn1C1CCCC1 (centres undefined)	none
CCOc1cccc(C2c3[nH]c4ccccc4c3CCN2C(=O)CCC2CCCC2)c1 (centres undefined)	none
Cc1oc(-c2cccs2)nc1-c1c(-c2ccccc2)ncn1CCCO	none
COc1ccccc1-c1nc(CN(c2ccccc2OC)S(=O)(=O)c2ccccc2)c(C)o1	none
COc1ccc2c(c1)c1c(n2Cc2ccccc2)CCCC1	none
Cc1ccc(C(=O)NCCc2csc(-c3ccc(F)cc3)n2)cc1	none
COc1ccc(-c2ccc(C(=O)N(Cc3nccn3C)C3CC3)o2)cc1	none
CCCNC(=O)Cn1ncc2c(N3CCCCC3)ncnc21	none
O=C(CCCc1ccc(-c2ccccc2F)cc1)Nc1ccc(O)cc1	Tg IFNy HTS -80

Bioassay records deposited in PubChem by Broad Institute.
